Results as given in PubChem BioAssay (NCI).
About 83,000 compounds went through this panel and 20% of them were active in at least one assay; those are over-represented in the sample as a whole.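 Note: values are percent growth. 100 is the growth of untreated cells, values between 100 and 0 indicate rising inhibition; between -100 and 0 indicates cell death.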 Unmarked numbers belong to inactive results. Calls of active or inactive are those of the source. How the source made its calls: active means growth percent below 10; inactive means the rest.

Columns and labels:
Assay in all cases: NCI-60 one-dose screen, 48 h (100 = growth as untreated, 0 = no growth, -100 = all killed)
Conditions in all cases: 10 µM
[1] = tested on: T-47D breast
[2] = tested on: BT-549 breast
[3] = tested on: MDA-MB-435 melanoma
[4] = tested on: SW-620 colon
[5] = tested on: MCF7 breast
[6] = tested on: HCT-116 colon
[7] = tested on: HCC-2998 colon
[8] = tested on: KM12 colon
[9] = tested on: MDA-MB-468 breast

| SMILES | growth [1] | growth [2] | growth [3] | growth [4] | growth [5] | growth [6] | growth [7] | growth [8] | growth [9] |
| --- | --- | --- | --- | --- | --- | --- | --- | --- | --- |
| O=C(c1ccc(Cl)cc1)C1[C@H](c2ccccc2Br)[C@@H](c2ccccc2)NC12C(=O)Nc1ccc(Br)cc12 (some centres not stated) | 21.3% | 54.8% | -39.7% (active) | 7.29% (active) | -2.68% (active) | 3.99% (active) | -13.2% (active) | 11.8% | -39.8% (active) |
| Cc1ccc(CSc2nc(-c3ccc(F)cc3)c(C#N)c(=O)[nH]2)cc1 | 86.5% | 84.2% | 106% | 102% | 89.2% | 98.5% | 115% | 97% | 126% |
| CS(=O)(=O)Nc1ccc(-c2ccc3c(c2)ncn3-c2ccc(NC(=O)Nc3ccc(Cl)c(C(F)(F)F)c3)cc2)cc1 | -31.2% (active) | -83.8% (active) | -85.4% (active) | -67% (active) | -77.8% (active) | -87.7% (active) | -73.6% (active) | -57.8% (active) | -50.7% (active) |
| O=C(c1ccc(Cl)cc1)C1[C@H](c2ccccc2Br)[C@@H](c2ccccc2)NC12C(=O)Nc1ccccc12 (some centres not stated) | 48.6% | 48% | -47.3% (active) | 5.99% (active) | -4.27% (active) | 16.3% | 7.29% (active) | 15.2% | -45.9% (active) |
| CC(=O)c1ccc(Nc2nc(SCCC(C)C)nc(-c3ccc(F)cc3)c2C#N)cc1 | 68.3% | 56.7% | 73.8% | 68.5% | 59.6% | 22% | 83.4% | 81.8% | 69% |
| COc1ccc(C(=O)NC(=S)N2CCN(c3ncnc4c3cnn4-c3ccccc3)CC2)cc1 | 70.3% | 88.2% | 84.8% | 80.5% | 54.3% | 66.6% | 87% | 84.4% | 61.2% |
| Cc1ccc(-c2nc(Nc3ccc(C)c(S(N)(=O)=O)c3)c3ccccc3n2)cc1 | 84.2% | 104% | 74.6% | 37.2% | 26.2% | 29.5% | 49.5% | 40% | 1.27% (active) |
| O=C(NC(=S)N1CCN(c2ncnc3c2cnn3-c2ccccc2)CC1)c1ccc(Cl)cc1 | 57.2% | 63.5% | 89.2% | 68.9% | 38.9% | 41.9% | 82.6% | 87.3% | 64.6% |
| Cc1ccc2nc(COc3ccc(C(=O)NNC(=S)NCCc4ccccc4)cc3)[nH]c2c1 | 74% | 105% | 98.5% | 96.3% | 50.5% | 57.3% | 73.9% | 63.4% | 15.5% |
| Oc1ccc(/C=C2\CCCc3cc4ccc(O)cc4[o+]c32)c(O)c1 | 18.3% | 23.3% | -40.7% (active) | 20.5% | 10.8% | 15.7% | 31% | 6.02% (active) | -13.8% (active) |
| CCN1CCN(c2ccc(NC(=O)Nc3ccc4c(c3F)CCN4c3ccnc(C(=O)NC)c3)cc2C(F)(F)F)CC1 | 105% | -39.7% (active) | -92.7% (active) | -76.9% (active) | -77.9% (active) | -96.5% (active) | 120% | -83.3% (active) | 98.9% |
| O=C(c1ccc(O)cc1)C1[C@H](c2ccccc2Br)[C@@H](c2ccccc2)NC12C(=O)Nc1ccc(Cl)cc12 (some centres not stated) | 18.2% | 15.7% | -16.4% (active) | -0.351% (active) | -17.2% (active) | 18.4% | -73.2% (active) | -20.7% (active) | -47.1% (active) |
| CCCn1c(O)c(N=Nc2nc(-c3cc4ccccc4oc3=O)cs2)c2cc(Br)ccc21 | 98.8% | 113% | 105% | 106% | 90.4% | 101% | 99.1% | 106% | 94.8% |
| Cc1cc(=O)oc2cc(OCCCCOc3ccc(/C=C/C(=O)Nc4cccc(Cl)c4)cc3)ccc12 | 24.5% | 41% | 64.2% | 61.9% | 50.8% | 79.7% | 94.2% | 72.5% | 3.36% (active) |
| COc1ccccc1C(=O)NNC(=O)CSc1nc2c(c(=O)[nH]1)CCCC2 | 81.2% | 101% | 109% | 112% | 95.8% | 102% | 108% | 94.5% | 120% |
| COc1ccc(C2NC(=S)NC(C)=C2C(=O)OC(C)C)cc1OC (configuration not stated) | 91.1% | 103% | 104% | 103% | 108% | 99.3% | 114% | 103% | 98.9% |
| CC(=O)Oc1ccccc1C(=O)Oc1ccc(C(=O)/C=C/c2ccncc2)cc1 | 54.9% | 31% | 23.2% | 6.33% (active) | 0.657% (active) | -28.5% (active) | -14% (active) | 22% | -59.3% (active) |

| SMILES | growth [1] | growth [2] | growth [3] | growth [4] | growth [5] | growth [6] | growth [7] | growth [8] | growth [9] |
| --- | --- | --- | --- | --- | --- | --- | --- | --- | --- |
| O=C(c1ccccc1)n1ccc(-c2cc3cc(Br)ccc3oc2=O)n1 | 1.35% (active) | 39.2% | 48.9% | 45.8% | -8.53% (active) | 16% | 17% | 27.9% | -25.9% (active) |
| CSc1nc(-c2cccc(C)c2)c2cc(-c3ccccc3)n(C)c2n1 | 1.02% (active) | -5.93% (active) | -39.3% (active) | 20.3% | 5.57% (active) | 13.5% | 39.4% | 6.5% (active) | -29.2% (active) |
| COc1ccc([C@H]2C(C(=O)c3ccc(Cl)cc3)C3(N[C@@H]2c2ccccc2)C(=O)Nc2ccc(Cl)cc23)cc1 (some centres not stated) | 9.93% (active) | 7.71% (active) | -57.5% (active) | 4.15% (active) | -4.24% (active) | 2.1% (active) | -59.3% (active) | -23.4% (active) | -3.62% (active) |
| COc1ccc2[nH]cc(/C=N/Nc3cccc(Cl)n3)c2c1 | 31.5% | 12.1% | 44.7% | 79.7% | 31.9% | 37.3% | 39.7% | 21.3% | -13.2% (active) |
| Cc1noc2c(Cc3ccccc3)nn(CC(=O)N/N=C/c3ccc(Cl)cc3)c(=O)c12 | 9.05% (active) | 89.4% | 75.8% | 51.7% | 51.9% | 26.4% | 79.7% | 72.6% | 81% |
| CCN(CC)CCOc1ccc(C(=C(C)c2ccccc2)c2ccc(OCCN(CC)CC)cc2)cc1 | -85.3% (active) | 50.4% | -83% (active) | -4.84% (active) | -61.8% (active) | 6.73% (active) | -5.25% (active) | 0.838% (active) | -18.5% (active) |
| O=C(Cc1ccc2c(c1)CN(C1CCC(=O)NC1=O)C2=O)NCCc1ccccc1 (configuration not stated) | 1.71% (active) | -37.2% (active) | 35% | 10.6% | 18.9% | 70.8% | -11.4% (active) | 6.24% (active) | -46.1% (active) |
| CC(=O)Nc1nc(-c2ccc(N3CCN(C)CC3)c(NS(=O)(=O)c3cccc4c(N(C)C)cccc34)c2)cs1 | 35.6% | 36.6% | 51.5% | 70.9% | 34.9% | 28.2% | 43% | 59.8% | 58.2% |
| Brc1ccc(N/N=C/c2c[nH]c3ccccc23)nc1 | 25.7% | -2.29% (active) | 30.4% | 20.8% | 9.88% (active) | 6.45% (active) | -1.13% (active) | 0.217% (active) | -35.5% (active) |
| COc1ccc(OC)c(/C=N/NC(=O)c2ccc3nc(-c4ccc(Cl)cc4)[nH]c3c2)c1 | 38.2% | 74.3% | 85.7% | 92% | 51.9% | 56.9% | 85.4% | 76.7% | 69.6% |
| CN1CCc2c(sc3ncnc(N/N=C/c4cn(-c5ccccc5)nc4-c4ccc(Br)cc4)c23)C1 | 74.2% | 83.4% | 66.1% | 11% | -3.07% (active) | 1.25% (active) | 27.1% | 44.9% | 16.8% |
| O=C1Nc2cc(-c3ccc(NC(=O)c4cccs4)cc3)ccc2/C1=C/c1ccc[nH]1 | 22.2% | 91.7% | 102% | 60.3% | -12.7% (active) | 53.3% | 79.5% | 39.3% | -19.7% (active) |
| COc1ccc2nc(Cl)c(-c3cc(-c4ccccc4)nc(N)n3)cc2c1 | 30.6% | -11.1% (active) | 45.5% | -60.2% (active) | 4.28% (active) | -92.1% (active) | 62.6% | -0.39% (active) | 14.9% |
| COc1cccc(/C=N/NC(=O)c2ccc3nc(-c4ccc(Cl)cc4)[nH]c3c2)c1O | -33.2% (active) | -96.7% (active) | -89.3% (active) | -77.1% (active) | -78.5% (active) | -90.3% (active) | -98% (active) | -85.2% (active) | -96.1% (active) |
| Cc1cc(=O)oc2cc(OCCCCOc3ccc(/C=C/C(=O)Nc4ccccc4[N+](=O)[O-])cc3)ccc12 | 100% | 117% | 112% | 114% | 97% | 115% | 120% | 109% | 169% |
| COc1ccc(NC(=O)Cn2c(/C=C/c3ccc(N(C)C)cc3)nc3ccccc3c2=O)cc1 | 44.2% | -9.99% (active) | 54.3% | 48% | 21.5% | 28.6% | 63% | 50.5% | -25.4% (active) |
